“And” between values parts separate entries of the source, which are not always exact repeats. Equal entries are not always repeated. The campaign covered roughly 260,000 compounds. About 1,500 (0.58%) were called active. Roughly 5% stayed inconclusive and do not appear here.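 Rule for the calls: active = inhibition above a set limit at one or more doses, reproduced on every date tested; inconclusive = results disagree between test dates, or hit never tested in dose response; inactive = the rest.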 Only a sample is shown. Measured potencies and affinities stand elsewhere.
Target: Virion infectivity factor (Human immunodeficiency virus type 1 group M subtype B (isolate BH10)) + Virion infectivity factor (Human immunodeficiency virus type 1 group M subtype B (isolate BRU/LAI)) + Virion infectivity factor (Human immunodeficiency virus type 1 group M subtype B (isolate PCV12)) + Virion infectivity factor (Human immunodeficiency virus type 1 group M subtype B (isolate HXB2)) + DNA dC->dU-editing enzyme APOBEC-3G (Homo sapiens) (UniProt P69720+P69721+P69722+P69723+Q9HC16)
Assay: HIV-1 Vif–A3G interaction blockers – biochemical, TR-FRET, GST-Vif 1-94, biotin-A3G peptide, dose response retest, primary screen (AID 1117319);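 note: Vif residues 1-94 fused to GST binding biotinylated APOBEC3G peptide 110-148; 0% = full assay without inhibitor and 100% = GST in place of GST-Vif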
Conditions: TR-FRET GST-Vif / biotin-A3G peptide binding; hits give high values

inhibition, inactive:
O=C(COC(=O)c1ccccc1Nc1ccc(SC(F)F)cc1)NC1CC1 -3.33%
CCCCOc1ccc(C(=O)NCC(=O)OCCCOC(=O)CNC(=O)c2ccc(OCCCC)cc2)cc1 -9.89%
CCCCCOc1ccc(C(=O)NCC(=O)NCC(=O)OCC)cc1 21.7%
COc1ccccc1N1CCN(C(=O)c2cc3n(n2)C(C(F)(F)F)CC(c2ccco2)N3)CC1 (stereo unspecified) 3.76%
O=C(O)c1cc2n(n1)C(C(F)(F)F)CC(c1ccco1)N2 (stereo unspecified) 23.7%
NC(=O)c1cc2n(n1)C(C(F)(F)F)CC(c1ccco1)N2 (stereo unspecified) 28%
NC(=O)C1CCN(C(=O)c2cc3n(n2)C(C(F)(F)F)CC(c2ccco2)N3)CC1 (stereo unspecified) 21.3%
O=C(c1cc(-n2cnnc2)ccc1Cl)N1CCN(c2nc(-c3ccccc3)cs2)CC1 -0.17%
O=C(NC12CC3CC(CC(C3)C1)C2)N(Cc1ccccc1)Cc1ccncc1 -2.12%
Cc1cc(C)n2nc(SCCCC(=O)c3ccccc3)nc2n1 -0.54%
COc1ccccc1NC(=S)NNC(=O)c1cc(C)n(C)n1 5.87%
COc1ccc2[nH]c(C)c(CCNC(=S)Nc3ccccc3C)c2c1 -0.27%
O=c1oc2cc(O)ccc2c2ccccc12 -45.8%
O=c1oc2ccccc2c2oc3cc(O)c(O)cc3c12 24.2%
O=c1oc2cc(O)c(Cl)cc2c2ccccc12 -238%
O=c1oc2cc(O)ccc2c2oc3cc(O)ccc3c12 21.4%
COc1cccc(NC(=O)CN(C)C(=O)c2cc(-c3cccc(Br)c3)nc3ccccc23)c1 4.76%
CCOC(=O)c1nc(NCc2cccc(OC)c2)c2ccccc2n1 -2.69%
O=C(COC(=O)c1cc(=O)[nH]c2ccccc12)NC1CCCC1 8.34%
CCOC(=O)c1cnc2c(C#N)cnn2c1N -5.32%
CCOC(=O)c1cnc2c(C(=O)OCC)cnn2c1N 4.51%
CCSc1nc(-c2ccccc2)c(-c2ccccc2)n1CC(O)CO (stereo unspecified) -5.14%
CCc1ccc[n+](-c2[nH]c(=O)sc2/C=N/NC([S-])=Nc2ccccc2)c1 30%
Cc1ccc[n+](-c2[nH]c(=O)sc2/C=N/N=C(\[O-])CCn2c3ccccc3c3ccccc32)c1 -0.87%
O=C(Nc1ccc(F)cc1Cl)c1ccc2c(=O)n3c(nc2c1)CCC3 2.76%
O=C(CSc1ccc2c(c1)OCCO2)N1CCN(c2ccccc2O)CC1 14.3%
Nc1cc(Cl)ccc1Oc1ccc(Cl)cc1 14.4%
Nc1cc(Cl)ccc1Oc1ccccc1 -0.78%
CC(=O)Nc1ccc(S(=O)(=O)NCCC(=O)N2CCC(Cc3ccccc3)CC2)cc1 -8.11%
CCC(=O)N(CCC1(C(C)C)CCOC(C)(C)C1)Cc1ccco1 (stereo unspecified) 1.68%
O=C(CC1C(=O)NCCN1Cc1ccccc1)NCCN1CCCCC1=O (stereo unspecified) 4.62%
CC(C)(C)CN1CCNC(=O)C1CC(=O)NCCN1CCCc2ccccc21 (stereo unspecified) 20.1%
Cc1ccccc1NC(=O)c1cnn(-c2ccccc2)c1C -7.17%
NC(=S)NCc1cccnc1 -0.39%
CCn1cc(S(=O)(=O)CC(=O)NC2CCCCC2)c2ccccc21 -2.6%
CCOC(=O)N1CCN(S(=O)(=O)c2ccc(C)c(C(=O)NC3CCCCC3)c2)CC1 5.81%
CCNc1ccccc(-c2ccc3ccccc3n2)c1=O 14.5%
c1ccc2nc(-c3ccc4c(c3)OCO4)ccc2c1 5.74%
COc1ccc(NC(=O)c2cc(S(=O)(=O)N3CCCCC3)ccc2N2CCCCC2)cn1 5.2% and 0.78%
Cn1c(=O)c2c(ncn2CC(=O)N/N=C/C=C/c2ccccc2)n(C)c1=O 7.57%
Cn1c(=O)c2c(ncn2CC(=O)N/N=C/C=C/c2ccccc2[N+](=O)[O-])n(C)c1=O 10.3%
O=C(c1ccco1)N(c1ccccn1)c1ccccn1 3.18%
O=C(N/N=C/C=C/c1ccccc1)c1ccncc1 -6.12%
O=C(/C=C/c1ccco1)Nc1ccccn1 1.75%
O=C(C=Cc1ccco1)c1ccco1 3.42%
COc1ccccc1/C=C/C=N/NC(=O)c1ccncc1 -1.29%
O=C(/C=C/c1ccco1)Nc1cccnc1 1%
OC(CNCCNc1ncccc1C(F)(F)F)Cn1ccc2ccccc21 (stereo unspecified) 4.3%
O=C(CNS(=O)(=O)c1ccc(Br)cc1)N1CCN(c2ccc(F)cc2)CC1 -8.26%
O=C(O)CNC(=O)CCn1nnc2ccccc2c1=O -2.36%
CCOc1cccc2sc(NC(=O)c3ccc(Br)s3)nc12 -37.3%
Cc1ccc(NC(=O)CCC(=O)N/N=C/c2cccs2)cc1C -6.77%
Cc1cc(C)n2c(SCCC(C)C)nnc2n1 10.9%
CCOC(=O)Oc1ccc2c(=O)c(Oc3cccc(C)c3)coc2c1 0.27%
CC(=O)N1CCSc2ccc(S(=O)(=O)NCCc3ccc(C)cc3)cc21 2.49%
Cc1ccc(SCc2c(C(=O)N/N=C/c3ccc(C)o3)nnn2-c2nonc2N)cc1 -4.93%
N#Cc1ccc(OCc2cccc(S(=O)(=O)N3CCOCC3)c2)cc1 0.78%
c1ccc(-c2nnc(-c3ccco3)o2)cc1 -6.32%
CC(/C=C/c1ccco1)=N/NC(=O)c1ccc(C)nc1 1.76%
O=C(N/N=C/C=C/c1ccccc1)c1cccnc1 -6.59%
CC(/C=C/c1ccco1)=N\NC(=O)c1cccc(Cl)c1 -1.59%
CC(/C=N/NC(=O)c1cccnc1)=C\c1ccco1 28.6%
CCc1c(C#N)c(SCCC(=O)Nc2cccc(OC)c2)nc2c1C(=O)CC(C)(C)C2 -3.29%
CC(C)(Cc1ccccc1)NC(=O)C(=O)c1cn(CC(=O)N2CCOCC2)c2ccccc12 6.86%
O=C(/C=C/c1ccccc1F)c1cccc([N+](=O)[O-])c1 -5.2%
O=C(CN(C(=O)CNS(=O)(=O)c1ccc(F)cc1)c1ccc(F)cc1)NCc1ccco1 -4.81%
Cc1ccc(/C=N/N2CCN(Cc3ccccc3)CC2)cc1 -2.27%
Cc1ccc(NCc2nnc(SCC(=O)Nc3ncc(C)s3)n2CC2CCCO2)c(C)c1 (stereo unspecified) -1.98%
CC(=O)Nc1ccc(NC(=O)CSc2nnc(CNc3ccc(F)cc3)n2CC2CCCO2)cc1 (stereo unspecified) -7.5%
COC(=O)Cn1ncc2c3ccccc3n(C)c2c1=O 4.81%
COc1ccc(OC)c(S(=O)(=O)N(C(C)=O)c2ccc3oc(=O)sc3c2)c1 13.9%
CC(=O)N(c1ccc2oc(=O)sc2c1)S(=O)(=O)c1ccccc1 7.75% and 2.73%
CCC(C)NC(=O)C1CCC(CNS(=O)(=O)c2ccc3c(c2)CC(C)N3C(C)=O)CC1 (stereo unspecified) 4.98%
CCCOC(=O)c1c(NC(=O)CCC(=O)O)sc2c1CCCCC2 8.05%
Cc1ccc(OCCNC(=O)c2ccccc2N)cc1 8.93%
CC(=O)C1=C(c2ccccc2)NC(=O)NC1c1ccccc1OCC(=O)Nc1ccccc1 (stereo unspecified) -2.45%
S=C(NCCc1ccccc1)Nc1ncccn1 4.03%
O=C1CCC/C(=N\NC(=O)c2ccc(CSc3cccc4cccnc34)cc2)C1 5.86%
O=C(N/N=C/c1ccc[nH]1)c1ccc(COc2cccc3cccnc23)cc1 9.25%
CC(Nc1nc(-c2ccccc2O)nc2ccccc12)c1ccccc1 (stereo unspecified) 4.08%
CCOc1ccc(-c2cc(N3C(=O)Nc4ccccc4N3O)on2)cc1 19.2%
O=c1cc(-c2ccc(O)cc2)oc2ccc(O)cc12 28.2%
COc1c(O)c(O)c2oc(-c3ccccc3)cc(=O)c2c1OC -3.24%
O=C(O)c1ccccc1C(=O)NC1CCCc2ccccc21 (stereo unspecified) -5.37%
Cc1cc(C)c(NC(=O)CN(C)CC(=O)N(C)CC(=O)Nc2c(Cl)cccc2Cl)c(C)c1 -11.3%
COc1ccc(CCNC(=O)COC(=O)/C=C/c2cccs2)cc1 8.83%
Cc1nn(-c2ccccn2)c2c1-c1nc(N)ncc1CC2 5.31%
C=C(C)C1Cc2c(C)nn(-c3ccccn3)c2C1 (stereo unspecified) -1.81%
Nc1nc(SCC(=O)c2c(N)n(Cc3ccccc3)c(=O)[nH]c2=O)n[nH]1 -2.67%
CCCC(=O)NC(Nc1c(C)n(C)n(-c2ccccc2)c1=O)C(Cl)(Cl)Cl (stereo unspecified) -6.76%
COc1ccc(CNS(=O)(=O)c2c(C)[nH]c(C)c2C(=O)N2CCCCC2)cc1 -4.48%
CCOC(=O)Cc1cc(=O)n2[nH]c(-c3ccccc3)cc2n1 3.98%
CCOC(=O)Cc1cc(=O)n2[nH]c(C(C)(C)C)cc2n1 2.01%
O=C1CCCC(O)=C1N=Nc1ccc2ncsc2c1 1.8%
O=C(O)c1cccc(N=NN2CCOCC2)c1 0.39%
O=C1CCCC(O)=C1N=Nc1ccc(Cl)c(Cl)c1 -7.94%
CC(=O)N1CCc2cc(N=NC3=C(O)CCCC3=O)ccc21 11.2%
O=Cc1cc(N=Nc2cccc(C(=O)O)c2)ccc1O 8.26%
Cc1nc2ccc(N=NC3=C(O)CCCC3=O)cc2s1 19.7%
O=C1CCCC(O)=C1N=Nc1cccc(S(=O)(=O)N2CCOCC2)c1 -9.52%
CC1(C)CC(=O)C(N=Nc2ccc(S(=O)(=O)N3CCOCC3)cc2)=C(O)C1 4.95%
